This passage reports Potency results from PubChem BioAssay (Tox21).

Assay [1] can be described thus: Nuclear factor erythroid 2-related factor 2/antioxidant responsive element (Nrf2/ARE) small molecule agonists: qHTS cell viability counter screen in human keratinocytes (AID 1919968; active means well fitted curve in the direction sought with a large enough effect in the repeat runs; an effect the other way counts as inactive or inconclusive; further: nearly all actives have a fitted effect of over 55% in size). In a few lines:
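In human HaCaT keratinocytes stably expressing an ARE-driven luciferase, compound exposure lasted 23 h at 37 C under 5% CO2. Viable cells are quantified with a protease-based fluorogenic reagent (CellTiter-Fluor) read 1 h after addition.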
On the technique in general: In qHTS, concentration-response curves come from the screen itself.

Assay [2] is described as follows: Nuclear factor erythroid 2-related factor 2/antioxidant responsive element (Nrf2/ARE) small molecule agonists: luciferase reporter gene qHTS assay in human keratinocytes (AID 1919969). Further: nearly all actives have a fitted effect of over 35% in size. Further: potency means the concentration at half of the fitted maximal effect. On the technique in general: A reporter such as luciferase makes a cellular process visible.
Assay [3] deals with Gonadotropin-releasing hormone receptor (Homo sapiens) (UniProt P30968). Kind of assay: Human gonadotropin-releasing hormone receptor (GnRHR) small molecule agonists, calcium flux assay in GnRHR-HEK293 cells (AID 1920063). Further: nearly all actives have a fitted effect of over 35% in size. The method in brief:
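Intracellular calcium rise is the read-out: engineered human GnRHR HEK293 cells, dye-loaded, are exposed to DMSO-dissolved compounds and fluorescence at Ex/Em 480/540 is tracked for 3 min.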

Assay [4] addresses KiSS-1 receptor (Homo sapiens) (UniProt Q969F8). Kind of assay: Human kisspeptin (KISS1R) small molecule agonists, calcium flux assay in KISS1R-HEK293 cells (AID 1920064; active means well fitted curve in the direction sought with a large enough effect in the repeat runs; an effect the other way counts as inactive or inconclusive). The method in brief:
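Concentration-response testing used 15 concentrations in triplicate on human KISS1R-expressing HEK293 cells. Calcium-dependent fluorescence (Ex/Em 480/540) was followed kinetically for 3 min after compound transfer.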
Background: A change in cytosolic calcium serves as a functional read-out for many receptors and channels.

Assay [5] is described as follows: G protein-coupled receptor (GPCR) small molecule agonists, calcium flux assay: HEK293 wild type cell line counter screen (AID 1920065). In a few lines: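 Fluorescence intensity signals activation. After overnight (18 h) culture and a 1 h calcium dye load at 37 C, compounds are added by pin tool and the plate read at 480/540 nm for 3 min in 1 s steps.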
A short description of assay [6]: p53 small molecule agonists, cell-based qHTS assay with human liver microsomes (AID 1963577).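 Further: p53 response element beta-lactamase reporter cells with liver microsomes plus NADPH.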 The method in brief:
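16 h, 37 C exposure of p53RE-bla cells to compounds with human liver microsomes and NADPH (0.5 mg/mL final each); detection via LiveBLAzer mixture, 2 h dark at room temperature.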

Assay [7] in a line: p53 small molecule agonists, cell-based qHTS assay with rat liver microsomes (AID 1963578). In a few lines:
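With rat liver microsomes and NADPH present (0.5 mg/mL final each), p53RE-bla cells are treated with compound for 16 h at 37 C. LiveBLAzer detection mixture is then applied for 2 h at room temperature in the dark.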

Assay [8] can be described thus: p53 small molecule agonists, cell-based qHTS assay with human liver microsomes: qHTS cell viability counter screen (AID 1963579). Further: nearly all actives have a fitted effect of over 45% in size. In a few lines:
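In this multiplexed counter screen, the reporter plates were subsequently treated with CellTiter-Glo so that cell viability, reflected by luminescence, could be recorded for p53RE-bla cells dosed 16 h with compounds under microsomal activation (HLM and NADPH).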

Assay [9] can be described thus: p53 small molecule agonists, cell-based qHTS assay with rat liver microsomes: qHTS cell viability counter screen (AID 1963580). Further: nearly all actives have a fitted effect of over 45% in size. The method in brief:
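Cytotoxicity counter screen: intracellular ATP read by CellTiter-Glo luminescence in the p53 reporter wells. HCT-116 p53RE-bla cells were treated for 16 h at 37 C alongside rat liver microsomes and NADPH, each 0.5 mg/mL final.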

The nature of assay [10]: p53 small molecule agonists, cell-based qHTS assay: qHTS cell viability counter screen (AID 1963581). Further: nearly all actives have a fitted effect of over 45% in size. The method in brief: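 Luminescence from CellTiter-Glo, reflecting ATP content, serves as the cytotoxicity measure; it is taken after the 2 h reporter substrate step in HCT-116 p53RE-bla cells dosed for 16 h at 37 C.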
The nature of assay [11]: p53 small molecule agonists, cell-based qHTS assay (AID 1963582; active means well fitted activation curve with a large enough effect in the signal ratio in the repeat runs, not every such curve was filed as active; the % refers to the signal ratio). In a few lines:
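After plating, p53RE-bla cells sat 5 h in the incubator; compounds or DMSO vehicle were pinned in; a 16 h incubation at 37 C followed; FRET substrate was added and, 2 h later at RT, fluorescence was measured.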

Assay [12] concerns the target Muscarinic acetylcholine receptor M1 (Homo sapiens) (UniProt P11229). As to the kind of experiment: Cholinergic receptor muscarinic 1 (CHRM1) small molecule agonists, cell-based qHTS assay (AID 1963589). Further: nearly all actives have a fitted effect of over 35% in size. The method in brief: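 Fluorescent calcium dye reports M1 activation in stably transfected CHO cells. Compounds, 15 concentrations, added after 1 h dye loading at 37 C; kinetic reading at 1 sec intervals.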

Assay [13] in a line: cAMP Responsive Elements (CRE) small molecule agonists, cell-based qHTS assay (AID 1963590). In a few lines:
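Compound exposure lasted 3 h at 37 C/5% CO2 in CRE-bla HEK 293T cells grown in assay medium with 10% dialyzed FBS and 25 mM HEPES. Reporter signal came from LiveBLAzer B/G FRET substrate, 2 h, room temperature.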

Assay [14] is described as follows: cAMP Responsive Elements (CRE) small molecule antagonists, cell-based qHTS assay (AID 1963591; active means well fitted inhibition curve with a large enough effect in the signal ratio in the repeat runs, not every such curve was filed as active; the % refers to the signal ratio). The method in brief: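 Stimulation used NKH477 at a final 0.25 uM for 3 h in compound-treated CRE-bla HEK293T cells, seeded 18 h beforehand. Reporter activity was measured with LiveBLAzer B/G FRET substrate after 2 h at room temperature.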
Assay [15] has as its target Beta-2 adrenergic receptor (Homo sapiens) (UniProt P07550). Kind of assay: Adrenergic beta2 receptor (ADRB2) small molecule agonists, cell-based qHTS assay (AID 1963593).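 Further: CHO cells stably overexpressing human ADRB2.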 In a few lines:
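CHO cells stably over-expressing ADRB2 were plated overnight at 37C, then dosed with compounds plus a stimulation mix containing 100uM IBMX and 25uM Ro-20-1724 for 0.5hr at room temperature. cAMP was measured by HTRF competition, 1hr.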

In assay [16] the target is D(2) dopamine receptor (Homo sapiens) (UniProt P14416). As to the kind of experiment: Dopamine D2 receptor (DRD2) small molecule agonists, cell-based qHTS assay (AID 1963594). Further: nearly all actives have a fitted effect of over 35% in size. The method in brief: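 cAMP accumulation in DRD2-HEK293 cells measured by HTRF after 1 h detection; compounds added 10 min before NKH477 (200nM […]) forskolin-analogue stimulation, 30 min at room temperature, with Ro20-1724 present at 0.1 mM final.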
Chain of D(2) dopamine receptor (Homo sapiens) (P14416 whole entry, looked up): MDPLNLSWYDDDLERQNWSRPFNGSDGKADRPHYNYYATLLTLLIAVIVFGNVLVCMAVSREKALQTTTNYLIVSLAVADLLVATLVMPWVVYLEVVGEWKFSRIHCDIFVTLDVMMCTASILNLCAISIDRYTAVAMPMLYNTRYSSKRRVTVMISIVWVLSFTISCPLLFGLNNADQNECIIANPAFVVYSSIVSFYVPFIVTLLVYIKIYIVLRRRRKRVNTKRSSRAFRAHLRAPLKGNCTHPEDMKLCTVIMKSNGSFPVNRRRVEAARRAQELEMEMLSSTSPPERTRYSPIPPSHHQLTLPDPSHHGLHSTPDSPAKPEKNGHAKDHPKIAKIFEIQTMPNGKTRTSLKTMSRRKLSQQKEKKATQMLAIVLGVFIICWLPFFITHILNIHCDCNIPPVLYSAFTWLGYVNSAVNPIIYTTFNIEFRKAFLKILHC

Assay [17] has the same target. As to the kind of experiment: Dopamine D2 receptor (DRD2) small molecule antagonists, cell-based qHTS assay (AID 1963595; active means well fitted inhibition curve with a large enough effect in the signal ratio in the repeat runs, with a control signal flat; the % refers to the signal ratio). In a few lines: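 Antagonist mode in DRD2-HEK293 cells: after compound addition with 0.1 mM Ro20-1724, cells received quinpirole (12 nM) and NKH477 (200 nM) for 30 min at room temperature; HTRF cAMP read after 1 h detection.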
Assay [18] has as its target 5-hydroxytryptamine receptor 2A (Homo sapiens) (UniProt P28223). As to the kind of experiment: 5-hydroxytryptamine receptor 2A (HTR2A) small molecule agonists, cell-based qHTS assay (AID 1963587). Further: nearly all actives have a fitted effect of over 30% in size. The method in brief: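 Kinetic calcium-flux fluorescence (2 min, 1 sec intervals) after compound addition in agonist mode. HTR2A-CHO cells were cultured 18 h, then dye-loaded 1 h at 37 C.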

The target in assay [19] is Muscarinic acetylcholine receptor M1 (Homo sapiens) (UniProt P11229). As to the kind of experiment: Cholinergic receptor muscarinic 1 (CHRM1) small molecule antagonists, cell-based qHTS assay (AID 1963588). Further: nearly all actives have a fitted effect of over 40% in size. The method in brief: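 Compounds were tested at 15 concentrations in three independent runs. Dye-loaded CHRM1-CHO cells were exposed 5 min at room temperature before stimulation by acetylcholine added at 50nM. Intracellular calcium was read kinetically on FDSS for 3 min.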
Chain of Muscarinic acetylcholine receptor M1 (Homo sapiens) (P11229 whole entry, looked up): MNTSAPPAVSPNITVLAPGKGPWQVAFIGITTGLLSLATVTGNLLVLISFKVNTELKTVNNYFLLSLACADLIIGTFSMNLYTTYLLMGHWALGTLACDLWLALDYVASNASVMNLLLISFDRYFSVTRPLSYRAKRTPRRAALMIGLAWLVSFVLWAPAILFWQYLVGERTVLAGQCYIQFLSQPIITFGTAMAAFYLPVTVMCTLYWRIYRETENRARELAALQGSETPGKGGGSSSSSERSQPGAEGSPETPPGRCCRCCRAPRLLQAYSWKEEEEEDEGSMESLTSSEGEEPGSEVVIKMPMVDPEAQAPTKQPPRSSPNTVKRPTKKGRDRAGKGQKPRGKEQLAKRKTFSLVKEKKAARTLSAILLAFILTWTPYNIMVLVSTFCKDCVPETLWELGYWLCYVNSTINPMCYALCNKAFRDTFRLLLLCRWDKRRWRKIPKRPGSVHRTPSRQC

Assay [20] has as its target Beta-2 adrenergic receptor (Homo sapiens) (UniProt P07550). Kind of assay: Adrenergic beta2 receptor (ADRB2) small molecule antagonists, cell-based qHTS assay (AID 1963592). Further: series mostly up to about 92 µM; nearly all actives have a fitted effect of over 50% in size. The method in brief:
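Assay format: CHO-ADRB2 cells, 18-20hr seeding at 37C/5% CO2, then compound plus 1nM isoproterenol agonist mix for 0.5hr RT. Homogeneous time-resolved fluorescence cAMP detection after 1hr, expressed as 665/615 nm ratio.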

Where “and” joins values, the source holds several entries; their conditions need not be identical. Identical values can stand only once. Records with an inconclusive call do not appear. The source holds several records for some structures; these can differ, active in one and inactive in another. Calls of active or inactive are those of the source. Unless noted, the call rests on the fitted dose curve.

Chain of 5-hydroxytryptamine receptor 2A (Homo sapiens) (P28223 whole entry, looked up): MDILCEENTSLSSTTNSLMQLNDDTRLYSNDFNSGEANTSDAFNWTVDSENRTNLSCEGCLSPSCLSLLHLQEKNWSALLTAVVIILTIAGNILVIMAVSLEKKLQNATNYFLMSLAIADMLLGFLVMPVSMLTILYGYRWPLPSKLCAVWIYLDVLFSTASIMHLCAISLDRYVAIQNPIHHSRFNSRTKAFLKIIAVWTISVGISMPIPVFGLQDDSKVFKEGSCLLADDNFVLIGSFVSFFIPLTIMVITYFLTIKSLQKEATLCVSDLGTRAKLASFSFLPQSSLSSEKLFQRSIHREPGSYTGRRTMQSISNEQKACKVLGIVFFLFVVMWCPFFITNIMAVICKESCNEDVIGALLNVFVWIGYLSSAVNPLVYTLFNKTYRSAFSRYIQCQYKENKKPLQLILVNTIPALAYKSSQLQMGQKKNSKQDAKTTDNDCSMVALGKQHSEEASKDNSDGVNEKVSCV
Chain of Beta-2 adrenergic receptor (Homo sapiens) (P07550 whole entry, looked up): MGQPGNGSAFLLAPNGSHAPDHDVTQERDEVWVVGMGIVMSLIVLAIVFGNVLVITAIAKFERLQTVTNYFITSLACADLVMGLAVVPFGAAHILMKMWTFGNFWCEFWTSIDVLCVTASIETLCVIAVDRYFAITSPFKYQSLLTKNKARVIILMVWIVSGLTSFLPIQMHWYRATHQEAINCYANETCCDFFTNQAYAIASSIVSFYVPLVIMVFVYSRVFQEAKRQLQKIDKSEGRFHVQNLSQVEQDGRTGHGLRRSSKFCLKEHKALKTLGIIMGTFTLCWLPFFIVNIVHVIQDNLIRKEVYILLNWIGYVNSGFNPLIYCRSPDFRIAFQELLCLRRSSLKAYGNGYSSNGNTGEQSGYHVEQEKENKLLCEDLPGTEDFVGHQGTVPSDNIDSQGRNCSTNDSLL
Chain of Gonadotropin-releasing hormone receptor (Homo sapiens) (P30968 whole entry, looked up): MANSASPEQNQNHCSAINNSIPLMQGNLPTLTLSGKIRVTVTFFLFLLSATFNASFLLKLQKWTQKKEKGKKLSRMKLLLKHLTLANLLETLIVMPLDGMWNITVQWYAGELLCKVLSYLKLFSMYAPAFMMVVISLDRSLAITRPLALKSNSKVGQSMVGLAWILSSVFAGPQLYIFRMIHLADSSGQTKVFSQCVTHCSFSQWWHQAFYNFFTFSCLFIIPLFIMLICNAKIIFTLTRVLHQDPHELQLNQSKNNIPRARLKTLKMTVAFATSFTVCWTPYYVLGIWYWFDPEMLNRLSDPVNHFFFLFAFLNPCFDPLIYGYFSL
Chain of KiSS-1 receptor (Homo sapiens) (Q969F8 whole entry, looked up): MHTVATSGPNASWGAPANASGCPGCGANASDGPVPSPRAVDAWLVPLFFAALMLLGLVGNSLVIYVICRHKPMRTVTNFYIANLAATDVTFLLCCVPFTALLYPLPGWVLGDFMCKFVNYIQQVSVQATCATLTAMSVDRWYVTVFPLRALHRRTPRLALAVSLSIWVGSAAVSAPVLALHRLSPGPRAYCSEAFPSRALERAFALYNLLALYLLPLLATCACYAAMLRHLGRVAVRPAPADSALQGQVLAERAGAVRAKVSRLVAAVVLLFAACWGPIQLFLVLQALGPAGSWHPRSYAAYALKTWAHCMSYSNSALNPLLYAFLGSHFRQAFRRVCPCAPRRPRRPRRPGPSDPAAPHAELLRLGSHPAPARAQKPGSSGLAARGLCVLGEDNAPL

Take `CSCCC=O`: the Potency entry in assay [1], in assay [2], in [3], in assay [4], in assay [5] and in assay [6] was “inactive” in each case. Also, the Potency result in assay [7], in [8], in assay [9], in assay [10], in assay [11] and in assay [12] was “inactive” in each case. Further, the Potency result in assay [13], in assay [14], in assay [15], in [16] and in [17] was “inactive” in each case.

With `NC(=O)C1CO1` (configuration not stated), the Potency entry in [1], in [2], in assay [3], in assay [4], in assay [5] and in [6] was “inactive” throughout. Moreover, the Potency entry in [7], in assay [8], in [9], in assay [10], in [11] and in assay [18] was “inactive” throughout. The Potency result in assay [19], in [12], in [13], in assay [14], in assay [20] and in assay [15] was “inactive” in each case. Also, the Potency result in assay [16] was “inactive”.

For the compound `CCOc1ccccc1C(N)=O`, the Potency result in assay [1], in [3], in assay [4], in assay [5], in assay [6] and in [7] was “inactive” in each case. In addition, the Potency entry in assay [8], in assay [9], in assay [10], in assay [11], in assay [19] and in assay [12] was “inactive” in each case. Moreover, the Potency result in [13], in [14], in assay [20], in [15], in assay [16] and in [17] was “inactive” each time. In addition, the Potency result in assay [2] is “inactive and 33.5 µM (active)”.

As to `NNC(=O)c1cccc(C(=O)NN)c1`, the Potency entry in assay [1], in assay [2], in [3], in assay [4], in assay [5] and in assay [6] was “inactive” throughout. The Potency result in assay [7], in assay [8], in [9], in assay [10], in assay [11] and in assay [18] was “inactive” throughout. In addition, the Potency entry in assay [19], in [12], in assay [13], in assay [14], in [20] and in assay [15] was “inactive” throughout.

With `O=S(=O)(O)c1ccccc1O`, the Potency result in assay [1], in assay [2], in assay [3], in assay [4], in [5] and in assay [6] was “inactive” throughout. The Potency entry in assay [7], in assay [8], in assay [9], in assay [10], in assay [11] and in assay [18] was “inactive” each time. For the same compound, the Potency result in [19], in assay [12], in assay [13], in assay [14], in [20] and in assay [15] was “inactive” each time. Also, the Potency result in assay [16] and in assay [17] was “inactive” each time.

Turning to `C1COC1`, the Potency entry in assay [1], in assay [2], in assay [3], in [4], in [5] and in assay [6] was “inactive” throughout. Also, the Potency entry in [7], in assay [8], in assay [9], in assay [10], in assay [11] and in assay [18] was “inactive” each time. Further, the Potency result in assay [19], in assay [12], in assay [13], in [14], in assay [20] and in [15] was “inactive” in each case. Further, the Potency entry in assay [16] and in assay [17] was “inactive” throughout.

In the case of `COc1cc(CCC(C)=O)ccc1O`, the Potency result in assay [1], in assay [2], in assay [3], in [4], in [5] and in assay [6] was “inactive” in each case. The Potency entry in [7], in assay [8], in assay [9], in assay [10], in assay [11] and in assay [18] was “inactive” in each case. In addition, the Potency result in assay [19], in assay [12], in [13], in assay [14], in assay [20] and in assay [15] was “inactive” throughout. Moreover, the Potency entry in [17] is “inactive”.
